A selection: hits, their analogues and other compounds. The true share with any hit is near 2.4%.
Pol iota inh – inhibitors of human DNA polymerase iota; Q9UNA4; Pol iota fluorescent replication assay, 10 min; Potency, µM (doses to about 115 µM), inactives show at the top dose activity, negative = inhibition, actives largely listed as inhibitors; 390,000 compounds, 1% hits; AID 588590
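Fluorescent replication assay read twice, at 0 min and 10 min after adding 50 nM (final) substrate. Enzyme (10 nM) and compounds were first incubated 15 min at room temperature; enzyme-free buffer wells were negative controls.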
WRN helicase inh – inhibitors of human WRN helicase; Q14191; WRN helicase unwinding, fluorescent forked duplex, kinetic; Potency, µM (series often up to 114 µM), for the others: at the top dose activity change, negative = inhibition, most hits filed as inhibitors; 360,000 compounds, 0.46% hits; AID 651768; further: on the % scale 0 is the no-effect control and ±100 the full control effect; nearly all actives have a fitted effect of over 55% in size
Target sequence (Q14191 whole entry, looked up): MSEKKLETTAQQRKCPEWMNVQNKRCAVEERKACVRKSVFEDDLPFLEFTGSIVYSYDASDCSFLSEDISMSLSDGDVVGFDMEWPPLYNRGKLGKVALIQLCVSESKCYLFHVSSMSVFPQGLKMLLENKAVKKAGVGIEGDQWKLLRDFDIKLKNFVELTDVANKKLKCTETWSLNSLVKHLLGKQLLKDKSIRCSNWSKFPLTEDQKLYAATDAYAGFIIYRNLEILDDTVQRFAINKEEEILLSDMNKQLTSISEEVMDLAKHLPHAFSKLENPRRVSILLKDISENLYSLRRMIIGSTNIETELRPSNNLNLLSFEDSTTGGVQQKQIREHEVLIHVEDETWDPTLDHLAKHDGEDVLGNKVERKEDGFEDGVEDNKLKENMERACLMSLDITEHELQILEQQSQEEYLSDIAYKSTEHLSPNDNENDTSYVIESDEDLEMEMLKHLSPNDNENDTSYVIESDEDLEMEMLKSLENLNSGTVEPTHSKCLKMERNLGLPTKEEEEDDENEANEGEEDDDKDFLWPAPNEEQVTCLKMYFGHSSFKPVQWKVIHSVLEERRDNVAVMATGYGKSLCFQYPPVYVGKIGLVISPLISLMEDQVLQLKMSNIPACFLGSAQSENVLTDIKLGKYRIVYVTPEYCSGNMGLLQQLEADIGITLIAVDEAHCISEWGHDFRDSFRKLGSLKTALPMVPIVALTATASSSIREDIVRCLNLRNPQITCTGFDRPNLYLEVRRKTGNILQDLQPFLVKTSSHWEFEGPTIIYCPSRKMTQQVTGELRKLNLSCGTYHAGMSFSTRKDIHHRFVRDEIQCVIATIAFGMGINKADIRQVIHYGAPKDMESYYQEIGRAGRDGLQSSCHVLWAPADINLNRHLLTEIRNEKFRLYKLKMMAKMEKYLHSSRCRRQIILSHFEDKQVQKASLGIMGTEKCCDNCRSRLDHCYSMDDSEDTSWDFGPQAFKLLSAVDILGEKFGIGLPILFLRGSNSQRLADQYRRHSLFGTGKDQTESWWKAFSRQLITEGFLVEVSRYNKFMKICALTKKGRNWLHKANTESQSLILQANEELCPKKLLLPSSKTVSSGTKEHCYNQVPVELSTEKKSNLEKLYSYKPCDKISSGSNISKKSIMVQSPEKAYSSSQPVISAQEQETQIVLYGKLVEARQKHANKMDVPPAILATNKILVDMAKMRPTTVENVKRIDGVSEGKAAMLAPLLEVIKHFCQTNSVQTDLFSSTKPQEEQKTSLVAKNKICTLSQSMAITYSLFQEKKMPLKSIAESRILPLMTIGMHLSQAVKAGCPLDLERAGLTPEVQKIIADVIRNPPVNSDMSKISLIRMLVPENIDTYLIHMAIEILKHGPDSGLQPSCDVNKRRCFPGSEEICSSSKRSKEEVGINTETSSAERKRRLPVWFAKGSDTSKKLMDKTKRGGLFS
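Kinetic red-fluorescence monitoring (525/598 nm) tracks WRN helicase activity after 100 nM fluorophore-quencher forked duplex and 2 mM ATP are added to 20 nM enzyme pretreated 15 min at room temperature with compound.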
POLB inh – inhibitors of human DNA polymerase beta; P06746; Potency, µM (doses to about 114 µM), inactives show at the top dose activity change, negative = inhibition, usual class: inhibitors; Pol beta primer extension/strand displacement, fluorescence kinetic; 340,000 compounds, 1.3% hits; further: on the % scale 0 is the no-effect control and ±100 the full control effect
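Preincubation: enzyme (10 nM) with compound, 15 min, RT. Reaction: substrate added to 50 nM final. Reads: 0 and 10 min. Analysis: normalized, Hill fit.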
Pol kappa inh – inhibitors of human DNA polymerase kappa; purified Pol kappa, fluorescent DNA synthesis assay, 10 min; Potency, µM (doses to about 107 µM), without a hit: top-dose activity, negative = inhibition, hits mostly inhibitors; 400,000 compounds, 0.53% hits; further: on the % scale 0 is the no-effect control and ±100 the full control effect
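10 nM Pol kappa preincubated 15 min at room temperature with compounds, then reaction started with substrate at 50 nM final. Fluorescence read kinetically at 0 and 10 min; buffer-only wells served as negative control.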
POLH inh – blocks human DNA polymerase eta activity; Q9Y253; recombinant Pol eta, fluorescent DNA replication assay; Potency, µM (top dose mostly 114 µM), without a hit: at the highest dose activity change, negative = inhibition, hits mostly inhibitors; 390,000 compounds, 1.2% hits; AID 588591; further: on the % scale 0 is the no-effect control and ±100 the full control effect
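Fluorescent replication assay: 50 nM final substrate added after a 15 min room-temperature compound preincubation with 10 nM enzyme. Signal taken at 0 min and again at 10 min.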
FEN1 inhibitor – human FEN1 inhibition; Recombinant FEN1 flap cleavage, fluorescence, 15 min; Potency, µM (top dose mostly 114 µM), for the others: at the highest dose activity change, negative = inhibition, usual class: inhibitors; 390,000 compounds, 0.35% hits; AID 588795; further: on the % scale 0 is the no-effect control and ±100 the full control effect; nearly all actives have a fitted effect of over 65% in size
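Enzyme 10 nM, 15 min RT preincubation with compound; start with substrate 50 nM final; reads at 0 and 15 min; qHTS titration, four-parameter Hill fit.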
* marks the source's active call; other numbers are inactive results; i = inactive; ? = inconclusive; nt = not tested or not shown; [ ] = dose if it differs, or a comment. The call rests on the fitted dose curve; in most records, active means well fitted curve in the direction sought with a large enough effect; inconclusive means small, poorly fitted or top-dose-only effect, or another doubt; inactive means no such curve, though single readings can be large; an effect the other way counts as inactive or inconclusive. Potency means the concentration at half of the fitted maximal effect.

SMILES	Pol iota inh	WRN helicase inh	POLB inh	Pol kappa inh	POLH inh	FEN1 inhibitor
Cc1ccc(C2(C)NC(=O)N(CC(=O)N3CCN(S(=O)(=O)c4cccc([N+](=O)[O-])c4)CC3)C2=O)cc1 (centres undefined)	-5%	2%	nt	-2%	-4%	-13%
COC1=C(Nc2ccc(O)cc2)C(=O)c2ccccc2C1=O	25µM*	-16%	?	-17%	-11%	-22%
CN(C(=O)CSc1nc2cc(Cl)ccc2c(=O)n1Cc1ccco1)C1CCS(=O)(=O)C1 (centres undefined)	27%	4%	?	9%	-6%	-6%
CCCCCCCCCCCCCCCC[n+]1ccc(/C=C/c2c[nH]c3ccccc23)c2ccccc21	i	nt	nt	95%	nt	50µM*
Cc1nn(CCCC(=O)NCc2ccccc2)c(C)c1[N+](=O)[O-]	21%	5%	1%	1%	-4%	-3%
COC(=O)c1cc2c(C)c(C)c3ccccn3c-2c1C(=O)OC	?	-17%	16%	-3%	?	8%
O=C(COC(=O)CSc1ccc([N+](=O)[O-])cc1)NCCc1ccccc1	42%	-16%	nt	-12%	-21%	1%
Cc1ccc(-c2cc(C(=O)N3CCN(c4ccc(F)cc4)CC3)c3ccccc3n2)o1	35µM*	-19%	28µM*	-21%	?	6%
COc1ccc(NC(=O)c2ccc(-n3cccn3)nc2)cc1	0%	11%	18%	-12%	-10%	-1%
CN1/C(=C\P(=O)(N(C)C)N(C)C)C(C)(C)c2ccccc21	?	50µM*	5%	-14%	-5%	-17%
CCc1ccc(S(=O)(=O)c2c[nH]c3cc(OC)c(OC)cc3c2=O)cc1	-26%	nt	0%	-7%	2%	-16%
CC[n+]1c(/C=C/C=C2/N(C)c3ccccc3C2(C)C)sc2ccccc21	nt	nt	nt	27µM*	nt	nt
Cc1ccc(NC(=O)CN2C(=O)CSC2=O)cc1	5%	-4%	16%	-4%	3%	12%
Cc1ccc2nc(Cl)c(C3CC(c4cccs4)=NN3C(=O)CCCC(=O)O)cc2c1 (centres undefined)	?	3%	-10%	0%	-6%	0%
CCOC(=O)CSc1nc2sc(C)c(C)c2c(=O)n1C	-2%	12%	-19%	-10%	-17%	-8%
Cc1cnc(C(=O)OCC(=O)c2csc(N3CCCCC3)n2)cn1	?	?	45µM*	-24%	25µM*	-6%
COCCN(CCOC)S(=O)(=O)c1ccc(C(=O)NCCCN2CCOCC2)cc1	-10%	0%	6%	3%	-10%	-5%
COc1ccccc1N(C(C)=O)C1=C(Cl)C(=O)c2ccccc2C1=O	nt	-7%[11.6 µM]	nt	nt	50µM*	nt
C#CCOCCOCCOCCNc1nc(N2CCN(C(=O)C([C@@H](C)O)n3cc([C@@H](N)CCCCN)nn3)CC2)nc(N2CCN(C(=O)[C@H](CC(N)=O)n3cc([C@@H](N)C(C)C)nn3)CC2)n1 (some centres undefined)	-2%	-7%	nt	-3%	-2%	-6%
COC(=O)c1ccc(Cn2c(O)c(N=NC(N)=S)c3ccccc32)o1	32µM*	-4%[11.6 µM]	?	?	50µM*	-13%
O=C(Nc1ccc(S(=O)(=O)Nc2nccs2)cc1)c1cc(-c2ccccc2Cl)nc2ccccc12	?	?	?	-13%	28µM*	-17%
Cc1cc(C(=O)CSc2nnc(-c3ccco3)o2)c(C)n1C	35µM*	-4%[11.6 µM]	nt	?	-6%	-11%
CC1CCN(CCNC(=O)c2ccc(Cn3c(SCc4ccccc4)nc4cccnc43)cc2)CC1	-2%	nt	24%	8%	-3%	-10%
O=C(/C=C/c1ccc(Cl)cc1)NC(=S)Nc1ccccc1C(=O)O	?	-4%[11.6 µM]	?	-12%	56µM*	-3%
Cc1nn(CC(=O)N2CCC(C)CC2)c(=O)c2cccn12	-13%	-8%	28%	12%	-1%	7%
SMILES	Pol iota inh	WRN helicase inh	POLB inh	Pol kappa inh	POLH inh	FEN1 inhibitor
O=c1cc(COc2ncnc3ccccc23)nc2sccn12	28µM*	-10%[57.1 µM]	?	-26%	-7%	-10%
COc1cc(SC#N)ccc1N=Cc1c(C)[nH]n(-c2cccc3ccccc23)c1=O	13µM*	?	9%	-11%	-15%	0%
Cc1ccc(C)c(SCC(=O)OC/C(O)=C(\C#N)c2nc3ccccc3[nH]2)c1	?	-18%[57.1 µM]	?	-28%	45µM*	-8%
CC(Sc1ccccn1)C(=O)Nc1ccc2c(c1)OCO2 (centres undefined)	13%	10%	nt	0%	-4%	-9%
Cc1cccc2nc(Cn3c(=O)n(CCCC(=O)NCc4ccco4)c(=O)c4ccccc43)cc(=O)n12	?	?	22µM*	0%	?	-9%
COc1ccc(C(=O)NC2CCCCC2)cc1S(=O)(=O)N1CCCC1	11%	-6%	8%	-19%	8%	0%
CCC(C)Nc1nc(N)c([N+](=O)[O-])c(N2CCCCCC2)n1 (centres undefined)	70%	-2%[11.6 µM]	-21%	-11%	-12%	?
Cc1ccccc1C(=O)O/N=C(\N)c1ccc([N+](=O)[O-])cc1	-4%	11%	0%	-6%	-16%	3%
Cc1ccc(NC(=O)Cn2cncc2-c2ccc([N+](=O)[O-])cc2)cc1C	?	-20%	35µM*	-9%	?	-1%
O=S(=O)(N=C1C=CC(=NS(=O)(=O)c2ccccc2)c2ccccc21)c1ccccc1	nt	6%	nt	nt	50µM*	nt
COc1cc(/C=C2/C(=O)N(c3ccc(C(=O)O)cc3)N=C2C)cc(OC)c1O	1.6µM*	-4%[11.6 µM]	13%	-21%	?	?
O=C(O)c1cc(N/N=C/c2ccc(N3CCOCC3)s2)ccc1Cl	13µM*	?	32µM*	28µM*	11µM*	?
CN(C)c1ccc(/C=C2/CCCc3c2nc2ccccc2c3C(=O)O)cc1	?	nt	nt	79µM*	nt	?
COc1cccc(C(=O)OCC(=O)Nc2nnc(-c3ccccc3)o2)c1	?	-13%	nt	-6%	7%	2%
Cc1ccc(CC(=O)Nc2ncc([N+](=O)[O-])s2)cc1	-9%	2%	-17%	-3%	-1%	-5%
Brc1cccc[n+]1CCCC[n+]1ccccc1Br	?	nt	nt	-6%	nt	79µM*
C[C@@H]1O[C@@H](OC[C@H]2O[C@@H](Oc3cc(O)c4c(=O)cc(-c5ccc(O)c(O)c5)oc4c3)[C@H](O)[C@@H](O)[C@@H]2O)[C@H](O)[C@H](O)[C@H]1O	-21%	-3%	nt	-6%	-8%	-23%
O=C(NCCCN1CCOCC1)c1cccc(S(=O)(=O)Nc2ccc(F)cc2)c1	-24%	3%	nt	1%	-5%	-1%
